# Laboratory results reported in PubChem BioAssay AID463173 (ICCB-Longwood Screening Facility, Harvard Medical School, 2010).
# In all, about 52,000 compounds went through this assay and about 1,700 (3.3%) were called active. No stated cut-off is given here; in the data, active means survival mostly below about 52% (no sharp cut-off); inactive means mostly above about 56%. For the sample, actives were picked, then their nearest neighbours and some compounds at random.
# Test system: Wild type
# Assay: growth inhibition of S. aureus wild type versus tarO mutant, primary screen, teichoic acid synthesis inhibitors, RN4220, OD600 (AID 463173)
# Details: S. aureus RN4220 wild type/DeltatarO growth, OD600, 18 h, hits give low values, screened at 18.75 µg/mL (by protocol)
row,SMILES,survival
1,CCC(C)NC(=O)CSc1nc2ccc(C(C)C)cc2cc1C#N (stereo not given),103% (inactive)
2,COc1ccc(O)c(C2Nc3ccccc3-n3c(-c4ccccc4)c4c(=O)n(C)c(=O)n(C)c4c32)c1 (stereo not given),-6% (active)
3,Cc1cccc(Cn2nnc3c(=O)[nH]c(C4CCCN(C(=O)c5ccc(C(C)(C)C)cc5)C4)nc32)c1 (stereo not given),23% (inactive)
4,CCCCOc1ccc(CN2C(=O)C(=O)c3cc(Br)cc(C)c32)cc1OC,59% (inactive)
5,CC1CCN(C(=O)Cn2ncc3c4ccccc4n(Cc4ccc(Cl)cc4)c3c2=O)CC1,95% (inactive)
6,Cc1ccc2cccc(NC(=O)C(C)Oc3ccc(Cl)cc3Cl)c2n1 (stereo not given),-9% (active)
7,CCOC(=O)Cn1c(=O)n(-c2ccccc2OC)c2nc(-c3ccccc3)nc(C(N)=O)c21,-3% (active)
8,CCN(CC)S(=O)(=O)c1ccc2c(c1)N(CC(=O)Nc1c(C)cccc1C)C(=O)C1CCCN21 (stereo not given),73% (inactive)
9,Cc1ccc(Cl)cc1NC(=O)C(NS(=O)(=O)c1ccc2c(c1)CCC(=O)N2)c1ccccc1 (stereo not given),70% (inactive)
10,CCCOc1ccc(C2C(=O)N(C3CCCCCC3)CC(=O)N2CCC2=CCCCC2)cc1OC (stereo not given),123% (inactive)
11,CCN(c1ccccc1)S(=O)(=O)c1ccc(NC(=O)c2nc(SC(C)C)ncc2Cl)cc1,81% (inactive)
12,CCOc1ccc(-c2nc(Cn3c(=O)cc(C)c4c(C)nn(-c5ccccc5)c43)c(C)o2)cc1,14% (active)
13,CCOc1ccccc1-c1noc(CSc2nnc(-c3ccccc3)n2-c2ccc(F)cc2)n1,117% (inactive)
14,O=C1CCCc2c1cc(C(=O)Nc1ccc(Cl)cn1)c(=O)n2-c1ccccc1,110% (inactive)
15,Cc1ccc(NC(=O)Cn2c(=O)n(Cc3ccco3)c(=O)c3sc4ccccc4c32)cc1C,126% (inactive)
16,O=C1CC(c2nc3ccccc3n2CCC2CCCCC2)CN1c1ccccc1Cl (stereo not given),32% (active)
17,Cc1ccc(NC(=O)N2CC3CCCN3c3ccccc32)c(C)c1 (stereo not given),117% (inactive)
18,CC(C)c1ccc(NC(c2nnc(-c3ccccc3)o2)c2ccc(F)cc2Cl)cc1 (stereo not given),69% (inactive)
19,COc1ccc(C2=NS(=O)(=O)N(C)C(C(=O)Nc3cc(C)ccc3O)=C2)cc1OC,69% (inactive)
20,COc1ccc(Cc2nc3ccc(C(=O)NCCc4ccc(OC)c(OC)c4)cc3o2)cc1,68% (inactive)
21,CCCC(O)c1nc2ccccc2n1CCCOc1ccc(Cl)cc1 (stereo not given),97% (inactive)
22,O=C(O)c1c(-c2ccccc2)oc2ccc(OCc3c(F)cccc3Cl)cc12,38% (inactive)
23,COc1ccc(-c2nc(S(=O)(=O)c3ccccc3)c(N3CCC(C)CC3)o2)cc1,89% (inactive)
24,Cc1ccc(NC(=O)CSc2ncc3c(n2)-c2ccc(Cl)cc2N(C)S3(=O)=O)cc1F,69% (inactive)

row,SMILES,survival
1,COc1cccc(-c2ccc3c(N)c(C(=O)c4ccc(Cl)cc4)sc3n2)c1,39% (inactive)
2,Cc1ccc(-n2c(SCC(=O)Nc3cccc(Cl)c3)nc3n[nH]c(C)c3c2=N)cc1,85% (inactive)
3,O=C(CCn1c(=O)c2sccc2n(Cc2ccc(F)cc2Cl)c1=O)NCc1ccc2c(c1)OCO2,92% (inactive)
4,Cc1cc(C)n2c(Nc3cccc(C(F)(F)F)c3)c(-c3ccsc3)nc2n1,89% (inactive)
5,Cc1ccc(-n2nc(C)c3c(C)cc(=O)n(CC(=O)NC(C)c4ccccc4)c32)cc1 (stereo not given),143% (inactive)
6,COc1ccc(C2C(=O)N(C3CCC(C)CC3)CC(=O)N2C2CCCC2)cc1OC (stereo not given),-4% (active)
7,CCCCS(=O)(=O)c1oc(-c2cccs2)nc1S(=O)(=O)c1ccccc1,0% (active)
8,COc1cc(-c2nc(-c3ccccc3)c(-c3ccc(Br)cc3)[nH]2)cc(OC)c1O,5% (active)
9,COc1ccc(OC)c(NC(=O)CSc2ccnc(=O)[nH]2)c1,80% (inactive)
10,Cc1ccc(N(C)S(=O)(=O)c2c(-c3ccccc3)csc2C(=O)O)cc1,61% (inactive)
11,CCc1ccc(NC(=O)C2CCN(S(=O)(=O)c3cccc(-c4noc(C)n4)c3)CC2)cc1,90% (inactive)
12,COC(=O)c1cc(S(=O)(=O)N2CCN(c3cccc(C)c3)C(C)C2)c[nH]1 (stereo not given),98% (inactive)
13,COCCn1c(CCC(=O)Nc2ccc(OC)c(OC)c2)nc2cccnc21,90% (inactive)
14,O=C(NCc1ccccc1Br)c1ccc(-n2cnc3cccnc32)cc1,152% (inactive)
15,Cc1ccc(S(=O)(=O)N2CCN(Cc3ccc4c(c3)OCO4)CC2)cc1,64% (inactive)
16,COc1cccc(CNC(=O)c2ccc(NC(=O)N3CCCCc4ccccc43)cc2)c1OC,73% (inactive)
17,CC(=O)c1ccc(NC(=O)c2cccc(NC(=O)N3CCSc4ncccc43)c2)cc1,55% (inactive)
18,COc1cccc(-c2ccc3c(N)c(C(=O)c4ccc(Br)cc4)sc3n2)c1,38% (inactive)
19,COc1ccc(-c2nc3ccccc3o2)cc1NC(=O)Cc1ccc(Cl)cc1,68% (inactive)
20,COc1ccc2c(c1)c(CC(=O)Nc1ccc(C(C)=O)cc1)c(C)n2C(=O)c1ccc(Cl)cc1,71% (inactive)
21,N#CSc1cnc(NC2CCCCC2)s1,2% (active)
22,Cc1ccccc1C(=O)Nc1c(C)nc(Nc2ccccc2)nc1Nc1ccccc1,94% (inactive)
23,Cn1c(C(=O)NCCc2ccccc2)cc2c(=O)n3ccccc3nc21,80% (inactive)
24,COc1cccc(CNC(=O)Cc2c(C(=O)O)c(C)cn2C)c1,0% (active)

row,SMILES,survival
1,O=C(NCCCN1CCCCCC1)c1ccc2c(c1)sc1nc(-c3ccccc3)cn12,38% (inactive)
2,O=C(Cn1cc(S(=O)(=O)c2ccccc2)c(=O)c2cc3c(cc21)OCO3)Nc1ccc(Cl)cc1,65% (inactive)
3,CCCSc1nnc2c(n1)OC(c1ccc(Br)s1)Nc1ccccc1-2 (stereo not given),88% (inactive)
4,O=C(NCc1ccccc1)c1ccc2nc(CCc3ccccc3)oc2c1,-3% (active)
5,CCCN(CCC)c1nc(-c2ccccc2F)nc2ccccc12,1% (active)
6,COc1ccc(-c2csc3ncnc(Nc4cccc(OC)c4)c23)cc1,73% (inactive)
7,Cc1ccc(OCC(=O)Nc2cccc(C(=O)OCc3cc(=O)n4c(C)csc4n3)c2)cc1,69% (inactive)
8,Cc1cccn2c(=O)c(C(=O)NCCc3ccccc3)cnc12,49% (inactive)
9,CCc1nnc(SCc2ccc(F)cc2Cl)c2cc3sc(C)cc3n12,96% (inactive)
10,Oc1cccc(-c2nc(-c3cccs3)c(-c3cccs3)[nH]2)c1,3% (active)
11,O=C(Nc1ccc(C(=O)OCc2cc(=O)n3c4c(sc3n2)CCCC4)cc1)c1cccc(F)c1,81% (inactive)
12,CN(C)S(=O)(=O)c1ccc(S(=O)(=O)N2CCC(c3nc4c(nnn4Cc4cccc(F)c4)c(=O)[nH]3)CC2)cc1,113% (inactive)
13,O=C(CSc1nc2ccccc2n1CC(=O)Nc1ccc(F)cc1F)Nc1ccc(F)cc1,72% (inactive)
14,CC1CCc2c(sc3nc(SCC(=O)Nc4c[nH]c(=O)[nH]c4=O)[nH]c(=O)c23)C1 (stereo not given),107% (inactive)
15,COc1cccc(NS(=O)(=O)c2ccc3c(c2)[C@H]2C=CC[C@H]2[C@@H](c2ccccc2Cl)N3)c1,131% (inactive)
16,Cc1ccc(C)c(N2CCN(C(=O)c3cc(C)nc4c3c(C)nn4-c3cccc(F)c3)CC2)c1,0% (active)
17,O=C(Nc1ccccc1C(=O)OCc1cc(=O)n2c3c(sc2n1)CCCC3)c1ccc(Cl)cc1,-3% (active)
18,Cc1ccc(NC(=O)CSc2nccn2C2CCCC2)cc1Cl,125% (inactive)
19,COc1ccc(Cn2c(CNS(=O)(=O)c3ccc(C)c(C)c3)nc3cccnc32)cc1,-1% (active)
20,COc1ccccc1CNc1nc(-c2ccco2)nn1C(=O)c1cc(OC)c(OC)c(OC)c1,69% (inactive)
21,COc1cc2c(cc1OC)C(COc1cc(C)cc(C)c1)N(C(=O)c1ccc(S(=O)(=O)N3CCCC3)cc1)CC2 (stereo not given),45% (inactive)
22,O=C(CC1N=C2c3ccccc3N=C(SCC(=O)Nc3ccccc3F)N2C1=O)NCc1cccs1 (stereo not given),73% (inactive)
23,CCOc1cc(C#N)c(NC(=O)c2ccc(OC)c(S(=O)(=O)N3CCCCC3)c2)cc1OCC,75% (inactive)
24,COc1ccccc1N1CCN(C(=O)c2cc(-c3ccccc3O)on2)CC1,66% (inactive)

row,SMILES,survival
1,COC(=O)c1ccc(CSc2nc3c([nH]c4ccccc43)c(=O)n2-c2ccc(Cl)cc2)o1,121% (inactive)
2,COc1cc(OC)c(C2Nc3c(C)cccc3-c3cc(C)nn32)cc1OC (stereo not given),142% (inactive)
3,CC(=O)Nc1cc(-n2cnnn2)ccc1C,98% (inactive)
4,COc1cc(OC)cc(C(=O)N2CCC(c3ccncc3)CC2)c1,69% (inactive)
5,CC(=O)c1ccc(NC(=O)C2CCC(CNS(=O)(=O)c3cccs3)CC2)cc1 (stereo not given),60% (inactive)
6,Cc1cc(OCC(=O)NCC2(N3CCN(C)CC3)CCCCC2)cc(C)c1Cl,80% (inactive)
7,Cc1ccc(C)c(N2CCN(c3nc4ccc(C(=O)c5ccccc5)cc4n4cnnc34)CC2)c1,100% (inactive)
8,Cc1nc2nc(SCC(=O)NCCc3ccccc3)nn2c(C)c1Cc1c(F)cccc1Cl,65% (inactive)
9,Cc1ccc(-n2ncc(C(=O)NCCN3CCCC3)c2C2CCN(C(=O)OC(C)(C)C)CC2)cc1,153% (inactive)
10,COCCNC(=O)CSc1nc(-c2ccc(C)cc2)nc2c1c(=O)n(C)c(=O)n2C,77% (inactive)
11,Cc1ccc2nc(SCc3nc(-c4ccccc4C)no3)[nH]c2c1,27% (inactive)
12,NC(=O)c1ccccc1NC(=O)c1ccc(-c2ccc(Br)cc2)o1,95% (inactive)
13,CCOc1ccc(-c2cc(CCCC(=O)NCCc3cc(OC)c(OC)c(OC)c3)no2)cc1,59% (inactive)
14,CN(C)c1ccc(CNC(=O)C2CCN(S(=O)(=O)c3cn(C)cn3)CC2)cc1,-2% (active)
15,CCOc1ccc(NC(=O)c2cc3c(C)nn(-c4ccccc4)c3s2)cc1,78% (inactive)
16,Cc1cc(C)nc(N2CCC(C(=O)Nc3nnc(C(C)C)s3)CC2)n1,107% (inactive)
17,Clc1ccc(CCNC(c2cccc(Cl)c2)c2nnc(-c3ccccc3)o2)cc1 (stereo not given),5% (active)
18,COc1ccc2[nH]c(=O)c(CN(C(=O)c3cccc(Cl)c3)c3ccccc3OC)cc2c1,81% (inactive)
19,Cn1c(SCc2ccc(Br)cc2)nc2c([nH]c3ccccc32)c1=O,131% (inactive)
20,Cc1ccc(C)c(N2CCN(C(=O)Cn3cnc4nc5c(cc4c3=O)CCCC5)CC2)c1,76% (inactive)
21,Cc1ccnc(NS(=O)(=O)c2cc(-c3cc(C)no3)ccc2C)c1,78% (inactive)
22,O=C(NCc1cccc(F)c1)c1ccc2nc(CCc3ccccc3)oc2c1,71% (inactive)
23,O=C(CSc1nc(=O)n(Cc2ccco2)c2c1CCC2)Nc1ccccc1C(F)(F)F,138% (inactive)
